Screens as filed in PubChem BioAssay.
Shown are actives, neighbours in structure and some others; about 6.7% of the full set was active somewhere.
C diff HTS – C. difficile growth inhibitors, primary screen, HTS. growth activity, negative = inhibition, % at 16 µg/mL (by protocol). Clostridium difficile clinical isolate growth, OD600, 24 h; stronger effect = lower value. hit rate 0.25% among 86,000;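 active = mean growth activity at or below -80% and every replicate also at or below -80%; inconclusive = mean at or below -80% but some replicate above -80%; inactive = mean growth activity above -80%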
T cruzi growth-1 – T. cruzi intracellular proliferation inhibitors, primary screen, cell-based, beta-gal Tulahuen parasites, NIH3T3 host, luminescence; T. cruzi beta-gal in NIH3T3, GalScreen luminescence, 90 h; inhibition, % at 8.34 µM; hit rate 5.9% among 77,000;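 active = mean inhibition above about 93%, with at least 55% of replicates each passing it, limit read from the data, passing the limit was not always enough; inconclusive = only one of those two conditions holds; inactive = neither condition holds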
Pf Dd2 growth – P. falciparum Dd2 growth inhibitors, primary screen, SYBR Green fluorescence, single dose replicates. 72 h; stronger effect = lower value. activity change, % at 10 µM. hit rate 2.3% among 94,000; in the data active = activity change below about -80%; inconclusive = no clear call, values can overlap the other calls
T cruzi growth-2 – T. cruzi intracellular proliferation inhibitors, confirmation, cell-based, NIH3T3 host, beta-gal parasite, luminescence, cherry-pick; shares compounds with T cruzi growth-1; T. cruzi beta-gal in NIH3T3, GalScreen luminescence, 90 h; inhibition, % at 8.35 µM; hit rate 72% among 5,600;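 active = mean replicate inhibition above about 95% and at least 55% of replicates individually reaching it, limit read from the data; inconclusive = only one of the two criteria is met; inactive = neither criterion is met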
T cruzi growth-3 – inhibitors of intracellular T. cruzi replication, confirmation, NIH3T3 host cells, beta-gal parasites, cherry-pick, set 2; AID 651740, 2012; shares compounds with T cruzi growth-1; inhibition, % at 2.09 µM; hit rate 21% among 5,600; T. cruzi beta-gal in NIH3T3, GalScreen luminescence, 90 h;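 active = mean inhibition above about 95%, with at least 55% of replicates also reaching it, limit read from the data; inconclusive = meets just one of the two conditions; inactive = meets neither condition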
NIH3T3 tox – cytotoxicity in mouse NIH/3T3 fibroblasts, confirmation, cytotoxicity control for T. cruzi proliferation inhibitor project, cell-based, cherry-pick, single point | cytotoxicity (signal decrease), % at 8.35 µM | NIH/3T3 viability, CellTiter-Glo ATP luminescence, 90 h | AID 651742, 2012 | hit rate 14% among 5,600 | shares compounds with T cruzi growth-1;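 active = mean signal decrease across replicates above about 35% based on untreated-well scatter, with enough replicates individually passing, limit read from the data; inconclusive = no rule stated though some were filed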
3T3 cytotox 2 – NIH/3T3 fibroblast cytotoxicity, confirmation, cytotoxicity control, cell-based, cherry-pick, single point, set 2; shares compounds with T cruzi growth-1; NIH/3T3 viability, CellTiter-Glo ATP luminescence, 90 h; inhibition, % at 24.9 µM; hit rate 56% among 5,600; AID 651744, 2012;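 active = mean loss of cell viability signal at or above a set limit, and enough replicates individually reaching it; inconclusive = meets only the mean limit or only the replicate share; inactive = meets neither condition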
Of the large screens only hits and unclear results are named; the others gave an inactive call (follow-up assays come after a bar, where shown).

C/C=C/c1ccc2c(c1)O[C@@H](CN(C)C(=O)Nc1ccc(F)cc1)[C@H](C)CN([C@@H](C)CO)S2(=O)=O	none
CO[C@@H](CN(C)S(=O)(=O)c1ccc(C)cc1)[C@H](C)CN([C@H](C)CO)S(=O)(=O)c1cccc(Cl)c1	none (no result: C diff HTS)
CCN1[C@H](C(=O)N(C)C)[C@@H](CO)[C@@H]2Cn3c(ccc(-c4ccccc4OC)c3=O)[C@@H]21	none
O=C(Nc1ccc(F)cc1)N1CCCCN2[C@H](C1)[C@H](c1ccc(C3=CCCCC3)cc1)[C@@H]2CO	T cruzi growth-1 112 | T cruzi growth-2 106 | T cruzi growth-3 inactive | NIH3T3 tox inactive | 3T3 cytotox 2 86
C[C@@H]1CN([C@H](C)CO)C(=O)c2cc(NC(=O)Nc3ccc(F)cc3)ccc2O[C@@H](C)CCCCO[C@H]1CN(C)S(=O)(=O)c1cn(C)cn1	none (no result: C diff HTS)
C[C@@H]1CN([C@H](C)CO)C(=O)c2cc(NC(=O)Nc3ccc(F)cc3)ccc2O[C@@H](C)CCCCO[C@H]1CN(C)C(=O)Nc1ccc(C(F)(F)F)cc1	none
CCCC#Cc1cnc2c(c1)C(=O)N([C@@H](C)CO)C[C@H](C)[C@@H](CN(C)C(=O)Nc1ccccc1F)O2	none
C[C@@H]1CCCCO[C@H](CN(C)S(=O)(=O)c2ccc(Cl)cc2)[C@H](C)CN([C@@H](C)CO)C(=O)c2cc(NS(=O)(=O)c3ccc(Cl)cc3)ccc2O1	none
C/C=C/c1ccc([C@H]2[C@@H](C#N)N(C(=O)CN3CCOCC3)[C@H]2CO)cc1	none
O=C(C1CC1)N1C[C@@H]2[C@H](c3ccccc31)[C@H](CO)N2Cc1ccccc1Cl	none
N#Cc1ccc(-c2ccc3c(c2)[C@@H]2[C@@H](CCN2Cc2cncnc2)[C@@H](CO)N3)cc1	none
COc1ccc(S(=O)(=O)Nc2ccc3c(c2)C(=O)N([C@H](C)CO)C[C@H](C)[C@@H](CN(C)CC2CCCCC2)OCCCC[C@H](C)O3)cc1	T cruzi growth-1 inconclusive | T cruzi growth-2 104 | T cruzi growth-3 inactive | NIH3T3 tox inactive | 3T3 cytotox 2 82
CC(C)C#Cc1ccc([C@H]2[C@@H](CO)N3CCCCN(C(=O)Nc4ccccc4)C[C@@H]23)cc1	T cruzi growth-1 113 | T cruzi growth-2 107 | T cruzi growth-3 inactive | NIH3T3 tox 41 | 3T3 cytotox 2 34
O=C(C[C@@H]1CC[C@@H]2[C@H](COC[C@@H](O)CN2C(=O)Nc2ccc(Cl)cc2)O1)NCC1CCCCC1	none
OC[C@@H]1[C@H](c2ccc(C#Cc3ccccc3F)cc2)[C@@H]2CN(CC3CCOCC3)CCCCN12	T cruzi growth-1 105.3 | T cruzi growth-2 114.0 | T cruzi growth-3 inactive | NIH3T3 tox inconclusive | 3T3 cytotox 2 105.1
Cc1ccc(-c2ccc3c(c2)O[C@@H](CN(C)Cc2cncnc2)[C@@H](C)CN([C@H](C)CO)S3(=O)=O)cc1	none (no result: T cruzi growth-1)
COCC(=O)Nc1ccc2c(c1)[C@H]1C[C@H](CC(=O)NCc3ccccc3F)O[C@@H](CO)[C@H]1O2	none (no result: C diff HTS)
OC[C@H]1[C@@H](c2ccc(-c3ccccc3)cc2)[C@H]2CN(CCC(F)(F)F)CCCCN21	none
O=C(NC[C@H]1N[C@H](CO)[C@@H]1c1ccc(C2=CCCCC2)cc1)c1cccc(F)c1	none
C[C@H]1CN([C@@H](C)CO)C(=O)Cc2cc(NS(=O)(=O)c3cccs3)ccc2O[C@H]1CN(C)C	none
CCCC#Cc1ccc([C@H]2[C@H](CO)N3CCCCN(CC4CCOCC4)C[C@@H]23)cc1	T cruzi growth-1 128.7, Pf Dd2 growth inconclusive | T cruzi growth-2 inactive | T cruzi growth-3 inactive | NIH3T3 tox inactive | 3T3 cytotox 2 76.7
Cc1noc(C)c1NC(=O)N(C)C[C@@H]1Oc2ncc(C#CC3CC3)cc2C(=O)N([C@@H](C)CO)C[C@H]1C	none (no result: C diff HTS)
N#Cc1cccc(-c2ccc3c(c2)[C@@H]2[C@@H](CCN2Cc2cncnc2)[C@H](CO)N3)c1	T cruzi growth-1 112 | T cruzi growth-2 115 | T cruzi growth-3 inactive | NIH3T3 tox inactive | 3T3 cytotox 2 40
C[C@@H]1CN([C@@H](C)CO)S(=O)(=O)c2ccc(-c3ccncc3)cc2O[C@H]1CN(C)C(=O)c1cccc(F)c1	T cruzi growth-1 110.6 | T cruzi growth-2 96.4 | T cruzi growth-3 inactive | NIH3T3 tox inactive | 3T3 cytotox 2 24.6
COc1cccc(-c2ccc3c(c2)[C@H]2[C@H](CCN2S(=O)(=O)c2ccc(F)cc2)[C@H](CO)N3C)c1	T cruzi growth-1 101 | T cruzi growth-2 103 | T cruzi growth-3 100 | NIH3T3 tox inactive | 3T3 cytotox 2 inactive
C[C@@H]1CCCCO[C@H](CN(C)C(=O)Cc2ccccc2)[C@@H](C)CN([C@H](C)CO)C(=O)c2cc(NC(=O)NC3CCCCC3)ccc2O1	none
O=C(C[C@H]1CC[C@H](NS(=O)(=O)c2ccc(F)cc2)[C@@H](CO)O1)NC1CCC1	none
C[C@@H]1CN([C@@H](C)CO)S(=O)(=O)c2ccc(Br)cc2O[C@H]1CN(C)Cc1ccccc1	T cruzi growth-1 99 | T cruzi growth-2 inactive | T cruzi growth-3 inactive | NIH3T3 tox inactive | 3T3 cytotox 2 104
C[C@H]1CN([C@@H](C)CO)S(=O)(=O)c2ccc(-c3cccnc3)cc2O[C@@H]1CN(C)Cc1ccncc1	T cruzi growth-1 inconclusive | T cruzi growth-2 101 | T cruzi growth-3 inactive | NIH3T3 tox inactive | 3T3 cytotox 2 28
COc1ccc(S(=O)(=O)Nc2ccc3c(c2)C(=O)N([C@@H](C)CO)C[C@@H](C)[C@@H](CN(C)CC2CC2)OCCCC[C@@H](C)O3)cc1	none
O=C(NC1Cc2ccccc2C1)[C@H]1[C@H](CO)[C@H]2Cn3c(cccc3=O)[C@@H]1N2Cc1ccccc1F	none
C[C@H]1CCCCO[C@H](CN(C)C(=O)C2CCCCC2)[C@@H](C)CN([C@@H](C)CO)C(=O)c2cc(NC(=O)Nc3ccc4c(c3)OCO4)ccc2O1	T cruzi growth-1 inconclusive
CC(C)NC(=O)NCC[C@@H]1CC[C@H](NC(=O)CCN2CCCCC2)[C@H](CO)O1	none
C[C@@H]1CN([C@H](C)CO)C(=O)c2cc(NC(=O)Nc3cccc4ccccc34)ccc2O[C@@H](C)CCCCO[C@@H]1CN(C)C(=O)c1ccccc1	none
C[C@@H]1CN([C@@H](C)CO)S(=O)(=O)c2ccc(-c3cncnc3)cc2O[C@@H]1CN(C)Cc1ccccc1	none
C[C@@H](NC(=O)C[C@@H]1CC[C@H]2[C@@H](COC[C@@H](O)CN2Cc2cc(F)ccc2F)O1)c1ccccc1	none
Cc1ccc(S(=O)(=O)Nc2ccc3c(c2)C(=O)N([C@H](C)CO)C[C@H](C)[C@@H](CN(C)C(=O)Nc2ccccc2)O3)cc1	none
